Each structure is given as a SMILES string. Results filed as inconclusive are left out. Activity calls are given as the source filed them. The calls were made as follows: active = hit-call score of the fitted dose curve at least 0.9, where 1 is the maximum; inconclusive = response in the unintended direction; inactive = score below 0.9.

This assay deals with Androgen receptor (Homo sapiens) (UniProt P10275). Description: ATG_AR_TRANS: Attagene TRANS-FACTORIAL HepG2 Assay for human Androgen Receptor (AR) (AID 2282973). The note with it: HepG2 Attagene TRANS-FACTORIAL AR reporter transcription. Summed up: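 Readout is reporter transcript abundance, quantified by fluorescent RT-PCR products separated on capillary electrophoresis. Human HepG2 liver cells carried transiently transfected NR-Gal4 chimera plus GAL4-UAS reporter constructs and were dosed for 24 h; activity scored upward versus DMSO.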
Androgen receptor (Homo sapiens), sequence (P10275 whole entry, looked up, the tested form may be a part): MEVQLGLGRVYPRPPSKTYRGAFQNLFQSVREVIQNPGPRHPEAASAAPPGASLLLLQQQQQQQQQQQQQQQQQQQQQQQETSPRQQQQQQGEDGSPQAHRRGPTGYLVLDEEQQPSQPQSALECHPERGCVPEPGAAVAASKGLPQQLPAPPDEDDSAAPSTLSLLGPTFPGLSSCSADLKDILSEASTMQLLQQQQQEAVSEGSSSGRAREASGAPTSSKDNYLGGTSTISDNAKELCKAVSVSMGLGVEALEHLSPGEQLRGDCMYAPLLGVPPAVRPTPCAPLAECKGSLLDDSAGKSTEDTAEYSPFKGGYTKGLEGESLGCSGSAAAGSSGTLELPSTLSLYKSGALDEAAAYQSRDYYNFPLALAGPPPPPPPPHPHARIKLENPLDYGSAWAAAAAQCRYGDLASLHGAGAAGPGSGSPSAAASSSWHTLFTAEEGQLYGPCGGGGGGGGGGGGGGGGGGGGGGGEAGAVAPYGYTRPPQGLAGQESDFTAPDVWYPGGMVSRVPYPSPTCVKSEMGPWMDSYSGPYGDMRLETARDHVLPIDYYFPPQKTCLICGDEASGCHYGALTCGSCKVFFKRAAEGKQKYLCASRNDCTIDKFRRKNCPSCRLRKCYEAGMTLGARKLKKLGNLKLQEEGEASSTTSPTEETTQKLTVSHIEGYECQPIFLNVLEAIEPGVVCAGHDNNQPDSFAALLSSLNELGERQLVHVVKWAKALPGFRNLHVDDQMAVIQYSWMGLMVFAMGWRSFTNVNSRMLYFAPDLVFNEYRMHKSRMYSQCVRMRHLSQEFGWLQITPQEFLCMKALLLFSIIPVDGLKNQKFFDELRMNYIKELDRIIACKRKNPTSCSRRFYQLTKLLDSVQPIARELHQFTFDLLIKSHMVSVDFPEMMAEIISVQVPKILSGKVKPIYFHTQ
For the compound `CC(C)(C)NC(N)=O`, the compound was classed as inactive.
As for `C=CC(=O)OCC(CO)(COCC(COC(=O)C=C)(COC(=O)C=C)COC(=O)C=C)COC(=O)C=C`, the outcome was inactive.
With `CCCCCCOC(=O)c1ccccc1O`, the compound was classed as inactive.
The same measure, in the same setting: the result for `OCCN(CCO)c1cccc(Cl)c1` reads “inactive”.
As for `NCC(F)(F)C(F)(F)C(F)(F)C(F)(F)C(F)(F)C(F)(F)F`, the compound was classed as inactive.
With `C=C(C)[C@H]1CC=C(C)C(=O)C1`, the outcome was inactive.
In the case of `FC(F)(F)N1C(F)(F)C(F)(F)OC(F)(F)C1(F)F`, the result was inactive.
In the case of `CC(C)[C@@H]1CC[C@@H](C)C[C@H]1O`, the compound was called inactive.
Still for that read-out and setting: the result for `CN(C)CCOC(c1ccccc1)c1ccccc1` reads “inactive”.
As to `[Cl][Bi]([Cl])([c]1ccccc1)([c]1ccccc1)[c]1ccccc1`, the compound was classed as inactive.
On the same count and under the same terms, the result for `COCC1CCC(CO)CC1` (stereo not given) reads “inactive”; that for `OC[C@H]1O[C@@H](O[C@H]2[C@H](O)[C@@H](O)[C@H](O)O[C@@H]2CO)[C@H](O)[C@@H](O)[C@H]1O`, “inactive”.
On the same count and under the same terms, the result for `N=C1C=CC(=C(c2ccc(N)cc2)c2ccc(N)cc2)C=C1` reads “inactive”.
For `OCCN1CN(CCO)CN(CCO)C1`, the compound was called inactive.
The same measure, in the same setting: next, `O=C(NO)c1ccccc1`: “inactive”.
The same measure, in the same setting: the result for `C=C(C)C(=O)OCCOc1ccccc1` reads “inactive”; that for `C[N+](C)(CCCNS(=O)(=O)CCC(F)(F)C(F)(F)C(F)(F)C(F)(F)C(F)(F)C(F)(F)F)CC(=O)[O-]`, “inactive”.
`CCCC(=O)c1cc(O)c(O)cc1O`: the result was inactive.
On the same count and under the same terms, next, `COCCOCCOCCOCCOC`: “inactive”; `CC1=CC(=O)c2ccccc2C1=O`: “inactive”; `O=C=Nc1cccc2c(N=C=O)cccc12`: “inactive”.
In the case of `N#Cc1ccc(C(c2ccc(C#N)cc2)n2cncn2)cc1`, the call was inactive.
As a reminder, the AC50 is the concentration at which the activity in the assay is half-maximal. As for `CCCCCCCCCCCCCCCCCC[N+](C)(C)C`, the AC50 was 14.5 µM (active).
Regarding `CC1(C)C2=CCCC(C)(C)[C@]23CC[C@H]1C3`, the call was inactive.
As for `O=CC(F)(F)C(F)(F)C(F)(F)F`, the compound was called inactive.
With `CC=CCO`, the compound was called inactive.
With `CC1=CP(=O)(c2ccccc2)CC1` (stereo not given), the outcome was inactive.
Same read-out and setting: next, `CC(=O)c1ccc[nH]1`: “inactive”; `Nc1ccc(N)c2c1C(=O)c1ccccc1C2=O`: “inactive”.
In the case of `CC1(C)CCC(C)(C)c2cc(C(=O)Nc3ccc(C(=O)O)cc3)ccc21`, the result was inactive.
Still for that read-out and setting: the result for `CC(=O)O[C@H]1C[C@@H]2CC[C@@]1(C)C2(C)C` reads “inactive”; that for `Cc1ccc(C)c(OCCCC(C)(C)C(=O)O)c1`, “inactive”; that for `COCCOCCC[Si](C)(O[Si](C)(C)C)O[Si](C)(C)C`, “inactive”.
On the same count and under the same terms, the result for `C=CC(=O)OCCOC1C2CCC1C1CC=CC12` (stereo not given) reads “inactive”; that for `OCC1CCC(CO)CC1` (stereo not given), “inactive”; that for `CCCCCCOC(=O)c1ccc(O)cc1`, “inactive”.
Still for that read-out and setting: next, `CCc1cccc(CC)c1NC(=O)C(=O)O`: “inactive”; `NNC(=O)c1cccc(C(=O)NN)c1`: “inactive”; `CCCCCCCC1CCCC1=O` (stereo not given): “inactive”.
In the case of `CCOC(=O)[C@H](O)[C@@H](O)C(=O)OCC`, the compound was classed as inactive.

The record behind these values is PubChem BioAssay (EPA / NIEHS).
